# APP transl inh = inhibitors of APP translation via 5'UTR reporter, primary screen, APP 5'UTR luciferase, SH-SY5Y cells; SH-SY5Y APP 5'UTR-luciferase reporter, luminescence; inhibition, % at 2 µM; AID 1285, 2008; 190,000 tested, 0.82% active;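 active = inhibition above a set limit, derived from the sample mean plus 3 SD, cut at about 45% in these data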
# BaF3 parental = parental Ba/F3 cell viability inhibition, counter-screen for JAK2V617F inhibitor project, murine pro-B, CellTiter-Glo luminescence; inhibition, % at 5.6 µM; CellTiter-Glo ATP luminescence; AID 1486, 2009; 220,000 tested, 1.1% active;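 active = inhibition above a per-campaign cutoff, the mean inhibition of all tested compounds plus 3 SD, cut at about 27% in these data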;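 also: 0% = DMSO wells and 100% = JAK Inhibitor I control wells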
# KLF5 inhibitor = KLF5 expression inhibitors, primary screen, DLD-1 cells, luminescence. AID 1700, 2009. DLD-1 KLF5 promoter-luciferase reporter. 290,000 tested, 0.23% active. inhibition, % at 5 µM;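 active = inhibition above a per-plate limit of that plate's mean compound inhibition plus 3 SD, cut at about 60% in these data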;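 also: 0% = DMSO wells and 100% = LY294002 at 200 µM; higher means less KLF5 promoter-driven luciferase light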
# Ba/F3 V617F tox = reduced viability of JAK2V617F-dependent Ba/F3 cells, primary screen, JAK2V617F inhibitor project, cell-based, Ba/F3 EpoR-JAK2V617F, luminescence. ATP luminescence. inhibition, % at 5.6 µM. 220,000 tested, 1.1% active;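 active = inhibition above the campaign mean plus 3 SD over all tested compounds, cut at about 24% in these data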;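 also: cytokine-independent growth of Ba/F3 cells driven by EpoR plus mutant JAK2; 0% = DMSO-treated cells and 100% = JAK inhibitor I control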
# IEC-6 cytotox = cytotoxicity in IEC-6 intestinal epithelial cells, primary screen, cytotoxicity control for KLF5 inhibitor project, cell-based, luminescence. inhibition, % at 5 µM. 290,000 tested, 0.78% active. IEC-6 cytotoxicity, luminescence viability; in the data active = inhibition above about 22%;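 also: 0% = plate median of test compound wells and 100% = cytotoxic reference compound wells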
# Active calls of the source: *; . = no result given. An excerpt weighted towards active compounds, which were near 1.9% of everything screened.
SMILES,APP transl inh,BaF3 parental,KLF5 inhibitor,Ba/F3 V617F tox,IEC-6 cytotox
COc1ccc(OC)c(Nc2cc(C)nc3ccccc23)c1,-2,0,-10,1,5
CCOc1cnn(-c2cc(Oc3ccc(C)cc3)ncn2)c(=O)c1Cl,74*,6,-21,-1,-6
CN1/C(=C\C=O)C(C)(C)c2ccccc21,10,49*,-10,39*,4
CC12CC3CC(C)(C1)CC(C(=O)Nc1nncs1)(C3)C2,.,.,-24,.,-8
COc1ccc(-c2nnn(CC(=O)N(Cc3ccccc3Cl)C(C(=O)NCC3CCCO3)c3ccco3)n2)cc1OC (stereo unspecified),-4,11,-3,-1,0
COc1ccc(NS(=O)(=O)c2cc(NC(=O)c3cnc(C)cn3)ccc2N2CCCC2)cc1,-24,7,-22,4,4
O=C(N/N=C/c1c[nH]c2ccccc12)c1cc(-c2ccc(-c3ccccc3)cc2)n[nH]1,-70,3,-67,-2,-6
O=C(OCCN1C(=O)c2cccc3c(N4CCOCC4)ccc(c23)C1=O)c1ccc(Cl)cc1,50*,4,-2,-2,-4
C[n+]1cc(-c2ccccc2)n2c1CCCCC2,-8,64*,-33,65*,1
O=C(N/N=C/c1ccc(O)cc1)c1cccc(C(F)(F)F)c1,8,4,-34,-1,2
CCC(C)NS(=O)(=O)c1ccc(NC(C)=O)cc1 (stereo unspecified),-27,2,-4,0,5
COc1ccccc1NC(=O)COC(=O)c1ccccc1OCC(=O)Nc1ccc(SC(F)F)cc1,-18,6,-11,-3,-3
CCCN(CCC)C(=O)C1CCN(c2cc(C)nc3c(-c4ccc(OC)c(OC)c4)c(C)nn23)CC1,-10,40*,-58,0,0
CCOC(=O)C1CCN(C(=O)c2ccc(Cl)c(S(=O)(=O)N3CCOCC3)c2)CC1,0,92*,-27,-5,1
C(#Cc1ccccc1)C[N+]1(CC#Cc2cccc3ccccc23)CCCC1,-8,81*,-10,97*,7
O=C1CC(c2cccc(Br)c2)c2cc3c(cc2N1)CCC3 (stereo unspecified),54*,62*,25,46*,14
Cc1cc(C)n2nc(C(=O)NNC(=O)c3ccccc3)nc2n1,-4,6,-9,0,-2
Cc1ccn2c(Nc3ccccc3C)c(-c3ccccn3)nc2c1,28,0,-9,-2,-1
COc1ccc(N2CCN(C(CNC(=O)C(C)C)c3ccc4c(c3)OCO4)CC2)cc1 (stereo unspecified),.,.,4,.,-3
CN(C)c1cc[n+](CC(=O)N2c3ccccc3Sc3ccccc32)cc1,3,37*,-1,24*,3
COCCC(=O)N1CCC(Oc2ccc(C(=O)NCc3nccn3C)cc2)CC1,.,.,-23,.,-6
COc1ccc(C2(O)CN(c3ccc(C)cc3)C3=[N+]2CCCC3)cc1 (stereo unspecified),2,34*,9,17,-4
CC(=NCc1cccc(Cl)c1)c1nc(-c2ccco2)oc1O,-18,49*,12,53*,1
CCOC(=O)CCc1c(C)nc(-n2[nH]c(C)c(CCO)c2=O)[nH]c1=O,-16,2,-16,4,-1
CC1CCCCC1NC(=O)C1CCC(CNS(=O)(=O)c2ccccc2)CC1 (stereo unspecified),.,.,-25,.,-4
SMILES,APP transl inh,BaF3 parental,KLF5 inhibitor,Ba/F3 V617F tox,IEC-6 cytotox
CC(=O)Nc1nc(NCc2ccccc2Cl)n(-c2ccccc2)n1,.,.,-16,.,-6
CC1c2cc3c(cc2CCN1CC(=O)Nc1ccccc1)OCCCO3 (stereo unspecified),.,.,10,.,6
CCn1c2ccccc2c2cc(/C=N/NC(=O)c3ccccc3C)ccc21,79*,10,-17,2,4
CNS(=O)(=O)c1cc(NC(=O)c2cncn2-c2ccccc2)ccc1C,.,.,17,.,-10
COc1ccc(N(C(=O)c2ccncc2)S(=O)(=O)c2ccccc2)cc1,.,.,-4,.,-1
CCOC(=O)C(=NC(C)CC)NNc1cccc(C(F)(F)F)c1 (stereo unspecified),-16,5,-15,3,3
Cc1ccccc1CNc1nc(N)n(-c2ccccc2)n1,0,96*,-33,-2,6
CCNC(=S)N(CCO)Cc1cc2cc3c(cc2[nH]c1=O)OCO3,.,.,-2,.,2
CCOc1cc(C(=O)N/N=C/C(Br)=C/c2ccccc2)cc(OCC)c1OCC,90*,2,-26,-4,7
COC(=O)CN(C#N)c1nc(NC(C)C)nc(OC)n1,6,32*,-37,41*,-9
Cc1ccc(NS(=O)(=O)c2cc(-c3n[nH]c(=O)c4ccccc34)ccc2C)cc1,-3,8,-10,5,10
CCc1ccc(Nc2cnn(C34CC5CC(CC(CC(=O)O)(C5)C3)C4)c(=O)c2Cl)cc1,57*,3,-13,-1,-7
NS(=O)(=O)c1ccc(NC(=O)CCC2CCCCC2)cc1,0,2,9,0,0
CCC12CC3CC(C1)CC(C(=O)NNC(N)=O)(C3)C2,.,0,-27,-5,2
CC12CN3CC(C)(CN(C1)C3c1ccc(F)cc1)C2 (stereo unspecified),7,0,-33,5,4
CCSc1nnc(NC(=O)c2ccccn2)s1,-56,8,-155,-3,47*
CCC(C)(C)c1ccc(Oc2cccc(C(=O)O)c2)cc1,.,-4,-173,-1,0
Cc1ccc(S(=O)(=O)Nc2cccc3ncccc23)s1,56*,4,24,3,94*
C=CCn1c(-c2ccc(OC)cc2)nc2ccccc21,-11,38*,-24,42*,1
COc1ccc(/C=N/NC(=O)c2ccc3ccccc3c2)cc1OS(=O)(=O)c1ccc(NC(C)=O)cc1,72*,0,11,5,4
OCCN1CCN(Cc2cc(Cl)c3cccnc3c2O)CC1,0,0,-15,-5,-3
CC1CCN(C2CCN(S(=O)(=O)c3ccc(C(F)(F)F)cc3)CC2)CC1,.,.,-19,.,7
Cc1ccc(CN2C3=NCCCN3c3ccccc32)cc1,1,12,1,7,2
CN(C)CCCNC(=O)c1ccc(-c2nc(-c3ccc(Cl)cc3)cs2)cc1,-31,46*,-123,101*,7
Cc1ccn2c(C(=O)NN=C3CCN(C)CC3)c(C)nc2c1,-18,2,5,0,-4
SMILES,APP transl inh,BaF3 parental,KLF5 inhibitor,Ba/F3 V617F tox,IEC-6 cytotox
O=C(NC1CCCC1)C(c1cccs1)N(C(=O)c1csnn1)c1ccccc1F (stereo unspecified),.,.,-14,.,-12
CCn1nc(C)c(CN2CCCCC2C(=O)Nc2ccc(Oc3cccnc3)cc2)c1C (stereo unspecified),.,.,-23,.,-6
CC1=C(C)/C(=N\OS(=O)(=O)c2ccccc2)C=CC1=O,74*,91*,-36,91*,-5
Cc1cnc(NC(=O)Nc2ccc(Cl)cc2)s1,28,72*,-127,92*,29*
COc1ccc(OC)c(NC(=O)CN(c2ccc(C)cc2)S(=O)(=O)c2c(C)noc2C)c1,-10,0,10,-1,-1
Cc1ccc(S(=O)(=O)N2CCCN(C(=O)c3cc4ccccc4[nH]3)CC2)cc1,.,.,-14,.,7

# High-throughput results deposited in PubChem BioAssay by several laboratories.
